Source: PubChem
Only some compounds are listed: those with a hit (about 2.4% of all), similar ones and a draw of the others.
D2 PAM-1: Beta-Arrestin HTS for Positive Allosteric Modulators of the Human D2 Dopamine Receptor: Potentiators; DiscoveRx D2 beta-arrestin cells, luminescence, 90 min; 100% = 57 uM dopamine signal; 360,000 tested, 0.23% active; potentiation, % (test concentration not listed); AID 624464, 2012; D(2) dopamine receptor (Homo sapiens), P14416; in the data active = potentiation above about 50%; inconclusive = mostly about 30% to 49%
Target sequence (P14416 whole entry, looked up): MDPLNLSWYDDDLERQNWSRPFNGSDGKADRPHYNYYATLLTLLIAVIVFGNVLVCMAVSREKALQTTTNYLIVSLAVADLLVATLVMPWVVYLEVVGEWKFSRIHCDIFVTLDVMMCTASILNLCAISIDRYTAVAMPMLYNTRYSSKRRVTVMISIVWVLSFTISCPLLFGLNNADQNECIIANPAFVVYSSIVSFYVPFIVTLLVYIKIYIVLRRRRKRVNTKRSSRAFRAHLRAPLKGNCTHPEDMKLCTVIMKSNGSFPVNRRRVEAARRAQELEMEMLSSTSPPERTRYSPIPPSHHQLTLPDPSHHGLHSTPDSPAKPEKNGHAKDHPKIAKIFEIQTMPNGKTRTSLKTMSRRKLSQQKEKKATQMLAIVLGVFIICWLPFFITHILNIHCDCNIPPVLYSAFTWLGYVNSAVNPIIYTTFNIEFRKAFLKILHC
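PathHunter beta-arrestin assay in DiscoveRx D2 cells. Compounds were added with an EC20 of dopamine (50 nM final) for 90 min at 37 deg C. Luminescence was read 1 h after detection reagent, with 57 uM dopamine as the EC100 control.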
D2 ag-1: HTS Assay for Allosteric Agonists of the Human D2 Dopamine Receptor: Primary Screen for Agonists; D(2) dopamine receptor (Homo sapiens), P14416; HEK293 T-REx D2 cells, calcium flux agonist mode; activation, % at 2 µM; 340,000 tested, 0.53% active; AID 485358, 2010;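 active = activation over 3 SD above normal in the single-dose calcium agonist read, cut at about 30% in these data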; note: 0% is about no effect
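In this primary screen, compounds producing a positive calcium signal within 180 s of addition to tetracycline-induced, force-coupled HEK293 Trex D2 cells are flagged; cells are dye-loaded with a no-wash calcium kit beforehand.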
D2 antagonist: HTS Assay for Allosteric Antagonists of the Human D2 Dopamine Receptor: Primary Screen for Antagonists. D(2) dopamine receptor (Homo sapiens), P14416. HEK293 TREx D2 cells, calcium flux, dopamine EC80. inhibition, % at 10 µM. 340,000 tested, 2% active; in the data active = inhibition above about 30%; inactive = below that, where a call was filed; note: 0% is about no effect
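Measurement of antagonist activity uses fluorescent calcium dye in inducible HEK293 T-REx D2 cells: 10 s baseline, compound addition with 180 s read, EC80 dopamine addition with a further 180 s read.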
D2 PAM-2: HTS Assay for Positive Allosteric Modulators of the Human D2 Dopamine Receptor: Primary Screen for Potentiators. AID 485347, 2010. potentiation, % at 10 µM. D(2) dopamine receptor (Homo sapiens), P14416. 340,000 tested, 0.34% active. HEK293 T-REx D2, calcium flux, EC20 dopamine potentiation;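 active = potentiation over 3 SD above the plate norm, cut at about 30% in these data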; note: 0% is about no effect
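Tetracycline-induced Hek293 Trex D2 cells, force-coupled to calcium, loaded with no-wash calcium dye. Compound added with 180 s kinetic read for agonism, then EC20 dopamine and a further 180 s read for potentiation.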
D2 ag-2: Beta-Arrestin HTS for Positive Allosteric Modulators of the Human D2 Dopamine Receptor: Agonists; activation, % (concentration not given with the values); DiscoveRx PathHunter D2 beta-arrestin, luminescence, 90 min; 100% = 57 uM dopamine signal; AID 624465, 2012; 360,000 tested, 0.084% active; D(2) dopamine receptor (Homo sapiens), P14416; in the data active = activation above about 40%; inconclusive = between about 15% and that limit
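Agonist mode: compounds alone added to overnight-plated D2 PathHunter cells for 90 min at 37 C, with 57 uM final dopamine (EC100) defining full response. Beta-arrestin recruitment detected by chemiluminescent reagent, read after 1 h at ambient temperature.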
D3 ag: qHTS of D3 Dopamine Receptor Agonist: D3 Dopamine Receptor B-arrestin Agonist Confirmatory Assay. shares compounds with D2 ag-1. DiscoveRx D3 beta-arrestin cells, luminescence, 90 min. Potency, µM (series often up to 76.9 µM), for the others: top-dose activation, hits mostly activators. 2,300 tested, 4% active;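 note: potency is the fitted concentration of half-maximal effect; 100% = dopamine control response; nearly all actives have a fitted effect of over 70% in size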
D2 ag-3: qHTS of D3 Dopamine Receptor Agonist: D2 Dopamine Receptor B-arrestin Agonist Counterscreen; shares compounds with D2 ag-1; DiscoveRx PathHunter D2 beta-arrestin, luminescence, 90 min; response scale: percent relative to full dopamine signal; Potency, µM (series often up to 76.9 µM), without a hit: at the top dose activation, hits mostly activators; 2,300 tested, 5.9% active; note: potency is the fitted concentration of half-maximal effect; % of control where 0% means no effect; nearly all actives have a fitted effect of over 70% in size
An asterisk follows results filed as active; u = inconclusive; x = no result given. Unless noted, calls come from the whole dose curve; as a rule, active = well fitted activation curve with a large enough effect; inconclusive = small, poorly fitted or top-dose-only effect; inactive = flat fitted curve, though single readings scatter.

SMILES	D2 PAM-1	D2 ag-1	D2 antagonist	D2 PAM-2	D2 ag-2	D3 ag	D2 ag-3
O=c1n(CCCN2CCN(c3cccc(Cl)c3)CC2)nc2ccccn12	-25	41*	52*	-23	-4	-7%	7%
COc1ccc(S(=O)(=O)NC2CCSc3ccccc32)cc1NC(C)=O (stereo not drawn)	-4	0	-2	16	-1	x	x
CC(=O)OCCn1c(C)[n+](CCOC(C)=O)c2cc(Cl)c(Cl)cc21	-6	2	-8	-2	4	x	x
O=C(NCc1ccccc1)C(=O)NCC(c1ccc2c(c1)OCO2)N1CCOCC1 (stereo not drawn)	x	-1	x	10	x	x	x
O=C(CN1CCN(c2ccccc2)CC1)c1ccc2cc[nH]c2c1	-14	84*	90*	-24	-3	20%	27%
Cc1c(C(=O)Nc2ccccc2Cl)oc2ccc(S(=O)(=O)N3CCCCCC3)cc12	x	0	x	-11	x	x	x
CC(=O)N(C)/C=C1\Sc2ccccc2C1=O	-3	0	-16	-4	3	x	x
Cc1cc(C)c2c(NC(=O)c3ccccc3Cl)c(C(=O)NCc3ccc(Cl)cc3)sc2n1	x	0	x	-5	x	x	x
O=C(NC1CC(=O)N(c2ccc(F)cc2)C1)c1cc2ccccc2o1 (stereo not drawn)	x	x	x	-13	x	x	x
CCN(CC)C(=O)CSc1nc(-c2ccccc2)cc(-c2ccc(OC)cc2)c1C#N	x	0	x	8	x	x	x
CN1CCN(c2ccc(Cl)cc2NC(=O)C2COc3ccccc3O2)CC1 (stereo not drawn)	-14	0	2	6	0	x	x
N#Cc1ccsc1NC(=O)CN1CCN(c2ccccn2)CC1	5	41*	31*	-7	u	u	u
S=C(NCCc1ccccc1)N1CCOCC1	-7	0	29	-4	-2	x	x
CC(CCc1ccc(O)cc1)N1CCC(Oc2ccc(C(=O)N3CCCC3)cc2)CC1 (stereo not drawn)	-12	60*	39*	-21	13	u	18%
CC[n+]1c(-c2ccccc2)csc1Nc1c(C)n(C)n(-c2ccccc2)c1=O	-2	50*	-6	-21	1	-8%	2%
CC(C)SCCCCOc1ccc2ccccc2c1	-4	2	-23	-10	-1	-23%	1%
COc1cccc(-n2c(SCc3ccccc3C)nc3c([nH]c4ccccc43)c2=O)c1	x	1	x	-4	x	x	x
O=C(Nc1ccccc1Cl)N1CCN(c2ccccn2)CC1	9	64*	15	-24	5	-2%	-1%
C=CC[C@H]1Cc2c(cccc2[N+](=O)[O-])[C@H](CC=C)N1	13	36*	59*	x	u	u	u
Cc1cccc(C(=O)Nc2cccc(C(=O)OCc3cc(=O)n4nc(C5CC5)sc4n3)c2)c1	x	0	x	-2	x	x	x
[O-]/[N+](=C/c1ccccc1)c1ccccc1	-8	0	-8	-13	-3	2%	-3%
CC(C)N(Cc1ccccc1)C(=O)COC(=O)C1CCN(c2ccc(C(F)(F)F)cn2)CC1	-6	1	3	-11	-5	x	x
O=C(Nc1ccc2c(c1)OCO2)C1CCCCC1	-2	0	-2	6	-2	x	x
COc1ccc(C(c2c(O)cc(C)n(Cc3ccco3)c2=O)N2CCCCC2)cc1OC (stereo not drawn)	x	0	x	1	x	x	x
CCCNC(=O)Nc1cc(C(=O)NCc2cccc(OCC)c2)ccc1N1CCCC1	x	-1	x	3	x	x	x
SMILES	D2 PAM-1	D2 ag-1	D2 antagonist	D2 PAM-2	D2 ag-2	D3 ag	D2 ag-3
CCCOC(=O)Nc1ccc(C(N)=O)cc1	-5	0	-6	-5	-1	x	x
CS(=O)(=O)c1nc(-c2cccs2)cc(C(F)(F)F)n1	x	2	9	1	x	x	x
Cc1ccc(Cl)cc1-n1nnc(-c2nc(-c3ccc4c(c3)OCO4)no2)c1C	x	0	x	-6	x	x	x
COc1cccc(-c2c(C(=O)N/N=C/c3cccs3)nnn2-c2nonc2N)c1	-4	3	21	23	-7	-13%	-5%
CCC(=O)N1c2ccc(S(=O)(=O)N3CCN(CC)CC3)cc2CC1C (stereo not drawn)	-9	48*	39*	-16	7	-7%	28%
OC(COc1ccc(Cl)cc1)CN1CCN(c2ccccc2)CC1 (stereo not drawn)	-16	19	71*	-25	2	u	2%
O=C(NC1CC2CCCC(C1)N2Cc1cccs1)N1CCOCC1 (stereo not drawn)	-39	x	x	x	-2	x	x
Cc1ccc(C(=O)COC(=O)CCS(=O)(=O)c2ccccc2)cc1[N+](=O)[O-]	-32	x	x	x	-11	-22%	-16%
Oc1ccc(-c2csc(-c3cccnc3)n2)cc1O	16	31*	4	-10	6	16µM*	15%
COc1cccc(NC(=O)CN(C)C(=O)c2ccc3c(c2)C(=O)N(CCC(C)C)C3=O)c1	-1	0	-14	8	2	7%	3%
O=C(NC(=S)Nc1ccc(Cl)c(C(=O)O)c1)c1cccc(COc2ccccc2)c1	-14	-1	-1	-8	-2	x	x
Cc1ccc(NC(=O)CC(NC(=O)c2ccccc2Cl)c2ccccc2)nc1 (stereo not drawn)	0	0	-19	-8	8	-2%	-3%
COc1ccccc1NC(=S)N1CCN(c2ccccn2)CC1	-9	x	x	x	1	-2%	6%
COc1ccc(CCNC(=O)Cn2cc(S(=O)(=O)Cc3ccccc3F)c3ccccc32)cc1OC	x	x	x	0	x	x	x
CCOc1ccc(Br)cc1S(=O)(=O)NC1CC(C)(C)NC(C)(C)C1	-6	28	16	-15	-4	-10%	-4%
CCOc1ccc(NC(=O)CN2CCSc3ccc(S(=O)(=O)N4CCCC4)cc32)cc1	x	0	x	-7	x	x	x
CCc1ccccc1NC(=S)N1CCN(c2ccccc2F)CC1	-15	15	14	-1	-4	-1%	2%
